According to ChEMBL document CHEMBL3433997, “St. Jude Leishmania screening dataset” (2016):

How the values were obtained:
Type in all cases: functional
[1] = biological target: Solute carrier family 2, facilitated glucose transporter member 1 (Homo sapiens) (UniProt P11166); assay: ST_JUDE_LEISH: Cytotoxicity at 2uM final concentration against transgenic Leishmania Mexicana promastigotes LmGLUT1 that are glucose transport deficient and complemented with the human glucose transporter GLUT1. Activity is measured by DNA content using SYBR green in vitro
Chain of Solute carrier family 2, facilitated glucose transporter member 1 (Homo sapiens) (P11166 whole entry): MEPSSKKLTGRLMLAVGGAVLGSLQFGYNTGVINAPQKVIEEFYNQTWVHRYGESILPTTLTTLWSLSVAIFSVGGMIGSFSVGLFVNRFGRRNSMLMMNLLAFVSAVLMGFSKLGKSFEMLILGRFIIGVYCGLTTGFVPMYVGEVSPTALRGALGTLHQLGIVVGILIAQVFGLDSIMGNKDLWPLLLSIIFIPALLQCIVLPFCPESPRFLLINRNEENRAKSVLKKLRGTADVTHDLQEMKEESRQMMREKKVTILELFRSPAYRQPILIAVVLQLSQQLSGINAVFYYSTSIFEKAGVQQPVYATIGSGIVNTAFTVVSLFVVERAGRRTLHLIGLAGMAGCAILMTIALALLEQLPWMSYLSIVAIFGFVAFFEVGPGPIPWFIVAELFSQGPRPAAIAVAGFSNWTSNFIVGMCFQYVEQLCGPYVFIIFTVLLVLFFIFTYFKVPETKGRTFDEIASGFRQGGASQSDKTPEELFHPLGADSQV

[2] = biological target: Hexose transporter 1 (Plasmodium falciparum) (UniProt O97467); assay: ST_JUDE_LEISH: Cytotoxicity at 2uM final concentration against transgenic Leishmania Mexicana promastigotes LmPfHT that are glucose transport deficient and complemented with the Plasmodium falciparum hexose transporter. Activity is measured by DNA content using SYBR green in vitro
[3] = biological target: Glucose transporter (Leishmania mexicana) (UniProt O61059); assay: ST_JUDE_LEISH: Cytotoxicity at 2uM final concentration against transgenic Leishmania Mexicana promastigotes LmGT2 that are glucose transport deficient and complemented with the L. Mexicana glucose transporter 2. Activity is measured by DNA content using SYBR green in vitro

SMILES | inhibition [1] [%] | inhibition [2] [%] | inhibition [3] [%]
CS(=O)(=O)NCCCNCc1cccc(-c2ccc(-c3nc4ccccc4[nH]3)s2)c1 | 12.1 | 11.8 | 11
CC(=O)NCCNc1nccc(N2CCc3ncnc(Nc4ccc(OCc5ccccn5)c(Cl)c4)c3C2)n1 | 0.91 | 1.71 | 1.9
O=C(Nc1ccc(Br)cc1)N(CCN1CCOCC1)CC(O)COCc1ccc(F)cc1 (stereo unspecified) | 1.97 | 1 | -8.93
CC1CN(c2ccc(NC(=O)c3ccsc3)cc2C(=O)N2CCN(Cc3ccc(C(C)(C)C)cc3)CC2)CC(C)O1 (stereo unspecified) | -1.24 | 1.1 | 0.3
CC1CN(CCCn2c3ccccc3c3ccc(C(=O)CCCN(C)C)cc32)CC(C)N1 (stereo unspecified) | 1.15 | 1.4 | 1.24
Nc1nc(N)c2c(ccc3nn(Cc4ccccc4)cc32)n1 | -0.49 | 0.59 | -0.15
C=CCOC(=O)N1CCC(CNCc2cccc(-c3ccc(-c4nc5cc(C(F)(F)F)ccc5[nH]4)cc3)c2)C1 (stereo unspecified) | 2.19 | 2.5 | 1.63
O=C(/C=C/c1ccc(Cl)c(Cl)c1)NCCCCCCN1CCN(C(=O)Nc2cc(F)cc(F)c2)CC1 | 5.47 | 5.75 | 7.38
OC(CNc1ccnc(Nc2cccc(Cl)c2)n1)c1ccccc1C(F)(F)F (stereo unspecified) | 4.32 | 4.32 | -0.94
Cc1cccc2nc(-c3ccc(-c4ccc(NC(=O)Nc5ccc(Cl)cc5)cc4)cc3)[nH]c12 | -1.7 | 1.17 | -1.04
CC(=O)Nc1ccc(Nc2ncc([N+](=O)[O-])c(Nc3ccccc3C(N)=O)n2)cc1 | 3.27 | 1.61 | 1.93
CN(C)c1ccc(CN2CCC(NC(=O)c3ccc(-c4cccc(Cl)c4)s3)CC2)cc1 | 0.72 | -1 | 0.31
Cn1nc(-c2cccc(CNC3CCc4ccccc43)c2)c2cnc(NCCCN3CCCC3)nc21 (stereo unspecified) | 29.9 | 32.6 | 25.9
CSc1nccc(-c2ccc3ccnc(N)c3c2)n1 | 11.2 | 10.7 | 9.37
CC(C)CNC(=O)c1cncc(-c2cccc(CNC3Cc4ccccc4C3)c2)c1 | 10.7 | 6.1 | 6.4
CCNc1cc(C(=O)N[C@@H](Cc2ccccc2)[C@H](O)CNCCc2ccccc2)cc(N2CCCC2=O)c1 | 0.28 | 1.31 | 0.88

SMILES | inhibition [1] [%] | inhibition [2] [%] | inhibition [3] [%]
COc1nc2c(N3CCN(CCNCc4ccc5c(n4)NC(=O)CO5)CC3)ccnc2cc1F | 4.21 | 2.44 | 0.39
CCNc1cc(C(=O)N[C@@H](Cc2ccccc2)[C@H](O)CNC(CC)c2cccc(Cl)c2)cc(N2CCCC2=O)c1 (stereo partly specified) | 3.51 | -0.75 | 3.68
CCc1cc2c(=O)c(-c3nc(C)cs3)c([C@H](N)Cc3ccc(O)cc3)oc2cc1O | 2.9 | 2.34 | 7.8
COc1cccc(CNC[C@@H](O)[C@H](Cc2ccccc2)NC(=O)c2cc(N3CCCC3=O)c3[nH]cc(C(C)C)c3c2)c1 | 1.26 | 2.02 | 2.36
CCN1CCN(CCNc2c3ccccc3nc3ccccc23)CC1 | 83.5 | 80.6 | 79
Cc1nnsc1C(=O)Nc1cccc(-c2ccc(-c3nc4cc(F)ccc4[nH]3)cc2)c1 | 3.93 | 3.3 | 4.66
CCCNC(=O)Nc1cc2cc(-c3ccc(CN4CCCC4)cc3)ccc2n2c(C)nnc12 | 4.57 | 3.01 | -1.87
CC(CCCCC(=O)Nc1ccc(C(F)(F)F)cc1)NCC(O)c1cccc(Cl)c1 (stereo unspecified) | 1.04 | -0.95 | 1.56
COc1ccccc1N1CCN(c2cccc3c2nc(-c2cncc(C#N)c2)n3CCNCc2ccccc2)CC1 | 9.96 | 7.58 | 6.47
CC1CN(Cc2ccccc2)CCN1c1ccc(NC(=O)c2ccc(F)cc2)cc1 (stereo unspecified) | -1.05 | -1.7 | -3.4
OC(CNCCCCCCNCC(O)c1ccc(Cl)c(Cl)c1)c1ccc(Cl)c(Cl)c1 (stereo unspecified) | 3.81 | 4.69 | 3.55
COc1ccc(CNC2CCCC2)cc1-c1ccc(S(=O)(=O)NCCN2CCCC2)s1 | 1.79 | 2.89 | 3.68
COc1cc(CNCCCCCCNCc2cc(OC)c3ccccc3c2OC)c(OC)c2ccccc12 | 8.25 | 11.8 | 13.6
Cc1cc(NC(=O)NCCN2CCC(NS(=O)(=O)c3ccccc3Cl)C2)c2ccccc2n1 (stereo unspecified) | -2.1 | 1.02 | 8.99
COc1ccc(Cl)cc1N1CCN(CCCNC(=O)c2ccc(-c3nc4cc(Cl)c(Cl)cc4[nH]3)c(C)c2)CC1 | 1.66 | 0.9 | 1.04
COc1ccc(CNC(=O)C2Cc3ccccc3CN2Cc2ccc3ccccc3c2)cc1 (stereo unspecified) | 2.51 | 1.12 | -0.58
